Results published in PubChem BioAssay (Tox21).
Records with an inconclusive call do not appear. Active and inactive are the calls of the source. Calls follow the shape of the dose curve; as a rule, active = well fitted cell-killing curve with a large enough effect in the repeat runs; inconclusive = weak or mixed curves, or effect the other way; inactive = flat fitted curve, though single readings scatter.

Assay: cAMP Responsive Elements (CRE) small molecule antagonists, cell-based qHTS assay: qHTS cell viability counter screen (AID 2060913); also: nearly all actives have a fitted effect of over 40% in size
Conditions: CRE-bla HEK293T viability, CellTiter-Glo luminescence, 5 h; series mostly up to 92.4 µM; viability change, negative = cytotoxic: at the top concentration
Procedure, shortened: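 Cytotoxicity counter screen multiplexed with the CRE-bla antagonist read: HEK293T cells in DMEM with dialyzed FBS and 25 mM HEPES were treated 3 hrs under 0.25 uM final NKH477, then viability measured by CellTiter-Glo luminescence.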
% is scaled to controls: 0 for no effect and ±100 for the full control effect; potency is read from the fitted curve at half-maximal effect.

Structure (SMILES)	viability change, negative = cytotoxic	Potency
CC(=O)Nc1ccn(C2COC(COC(=O)c3ccccc3)O2)c(=O)n1 (stereo not given)	0.85% [at 42.5 µM] (inactive)	–
C[C@@H]1C[C@H]2[C@@H]3C[C@H](F)C4=CC(=O)C(Cl)=C[C@]4(C)[C@@]3(F)[C@@H](O)C[C@]2(C)[C@@]1(O)C(=O)CO	-4.52% [at 42.5 µM] (inactive)	–
CCOC(=O)CC#N	-6.14% (inactive)	–
c1ccc(Cc2ccccc2)cc1	2.2% (inactive)	–
N=C(N=C(N)N)N1CCOCC1	-0.378% [at 42.5 µM] (inactive)	–
CCCCCCCCCCCCCCCCCCOCCO	-9.04% [at 18.9 µM] (inactive)	–
NS(=O)(=O)c1ccc(NC(=O)CCC(=O)O)cc1	-2.03% [at 42.5 µM] (inactive)	–
COc1ccc(C(=O)/C(Br)=C\C(=O)O)cc1	10.4% (inactive)	–
CCCNC(C)(C)COC(=O)c1ccccc1	-3.43% [at 42.5 µM] (inactive)	–
CC(=O)NC(Cc1ccccc1)C(=O)O (stereo not given)	9.67% [at 42.5 µM] (inactive)	–
O=c1[nH]c(=O)n([C@H]2C[C@H](O)[C@@H](CO)O2)cc1F	-9.84% [at 42.5 µM] (inactive)	–
Nc1ccc(S(=O)(=O)Nc2ccccc2)cc1	1.12% [at 42.5 µM] (inactive)	–
Cc1ccsc1/C=C/C1=NCCCN1C	-0.697% [at 42.5 µM] (inactive)	–
O=C1c2ccccc2C(=O)N1SC1CCCCC1	–	inactive
COc1cc(C)nc(-n2nc(C)cc2OC)n1	1.88% [at 42.5 µM] (inactive)	–
COc1ccc2[nH]c(S(=O)Cc3ncc(C)c(OC)c3C)nc2n1 (stereo not given)	0.723% [at 42.5 µM] (inactive)	–
CCCCCCCCOCCC#N	1.03% (inactive)	–
CN(C)C(=O)C1(N2CCCCC2)CCN(CC[C@@]2(c3ccc(Cl)c(Cl)c3)CN(C(=O)c3ccccc3)CCO2)CC1	–	64.1 µM (active)
CCCCCCOC(=O)NC(=N)c1ccc(NCc2nc3cc(C(=O)N(CCC(=O)OCC)c4ccccn4)ccc3n2C)cc1	–	26.6 µM (active)
COC(Cc1ccccc1)OC	8.45% (inactive)	–

Structure (SMILES)	viability change, negative = cytotoxic	Potency
CCCCNC(=S)NCCCC	1.39% (inactive)	–
O=C(O)c1cccc(C(=O)O)c1C(=O)O	-3.66% (inactive)	–
Brc1nc2ccccc2s1	–	inactive
CCc1nnc(NS(=O)(=O)c2ccc(N)cc2)s1	-2.97% [at 42.5 µM] (inactive)	–
CCCCN(CCCC)CCC(O)c1cc2c(Cl)cc(Cl)cc2c2cc(C(F)(F)F)ccc12 (stereo not given)	-3.76% [at 42.5 µM] (inactive)	–
Nc1ncnc2c1ncn2[C@@H]1O[C@H](COP(=O)(O)O)[C@@H](O)[C@H]1O	10.5% [at 42.5 µM] (inactive)	–
CCOc1cc(N)c(Cl)cc1C(=O)NCC1CN(Cc2ccc(F)cc2)CCO1 (stereo not given)	-0.53% [at 42.5 µM] (inactive)	–
Cc1c(C)n(CCN(C)C)c2ccc(C(=O)OCCN(C)C)cc12	-0.195% [at 42.5 µM] (inactive)	–
Cc1nc(-c2ccc(OCC(C)C)c(C#N)c2)sc1C(=O)O	17.5% [at 42.5 µM] (inactive)	–
CCO[Si](CCCN=C=O)(OCC)OCC	13.3% (inactive)	–
CCCCN(CCO)CCO	0.695% (inactive)	–
CC(=O)OCC(C)OC(C)=O (stereo not given)	-5.59% (inactive)	–
CCN(CC)CCc1nc(-c2ccccc2)no1	5.59% [at 42.5 µM] (inactive)	–
O=C1c2cccc(O)c2C(=O)c2c(O)cc(CO)cc21	-11.5% (inactive)	–
O=C(CC(C(=O)OC1CCCCC1)S(=O)(=O)O)OC1CCCCC1 (stereo not given)	–	inactive
CC(=O)Nc1ccccc1O	3.02% (inactive)	–
O=C(Nc1ccccc1)c1ccccc1O	-17.3% (inactive)	–
NCCCN(CCO)CCO	-1.28% (inactive)	–
Cc1cc(=O)oc2cc(N(C)C)ccc12	0.1% (inactive)	–
CC(C)C(O)C(C)(C)CO (stereo not given)	-0.179% (inactive)	–
